Assay outcomes as filed in PubChem BioAssay.
In the library only some 3.5% were active in any assay of this set; here they are far more common.
Mtb UGM inh – inhibitors of M. tuberculosis UDP-galactopyranose mutase. P9WIQ1. purified UGM, fluorescence polarization probe displacement. inhibition, % at 10 µM. actives 0.06% (n = 320,000). AID 504406; in the data active = inhibition above about 10%, passing the limit was not always enough; inconclusive = no clear call, values can overlap the other calls
Mtb betalactam – beta-lactam sensitization of Mtb H37Rv | inhibition, % at 25 µM | actives 0.27% (n = 330,000) | M. tuberculosis H37Rv growth with meropenem, percent inhibition | AID 434955; call rule not given here;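 also: growth measured after seven days incubation then overnight dye step; 0% = bacteria only wells and 100% = bacteria with antibiotic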
GDH-TPI counter – counter-screen for M. tuberculosis FBA inhibitors: GDH-TPI coupled enzymes | GDH-TPI coupled enzyme counterscreen, NADH absorbance | inhibition, % at 4.8 µM | actives 1.2% (n = 360,000) | AID 588335; in the data active = inhibition above about 30%;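 also: 0% = DMSO wells and 100% = wells lacking the enzyme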
Rv3671c protease – inhibitors of M. tuberculosis serine protease Rv3671c; P9WHR9; inhibition, % at 5.96 µM; actives 0.048% (n = 320,000); AID 2606; in the data active = inhibition above about 38%;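 also: extracellular domain of Rv3671c used as enzyme; 0% = enzyme with DMSO and 100% = no enzyme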
FBA Mtb inh – inhibits M. tuberculosis FBA enzyme | P9WQA3 | purified M. tuberculosis FBA, fluorescence read-out | inhibition, % at 1 µM | actives 2.3% (n = 360,000); in the data active = inhibition above about 27%;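 also: 0% = vehicle and 100% = reference inhibitor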
Target sequence (P9WQA3 whole entry, looked up): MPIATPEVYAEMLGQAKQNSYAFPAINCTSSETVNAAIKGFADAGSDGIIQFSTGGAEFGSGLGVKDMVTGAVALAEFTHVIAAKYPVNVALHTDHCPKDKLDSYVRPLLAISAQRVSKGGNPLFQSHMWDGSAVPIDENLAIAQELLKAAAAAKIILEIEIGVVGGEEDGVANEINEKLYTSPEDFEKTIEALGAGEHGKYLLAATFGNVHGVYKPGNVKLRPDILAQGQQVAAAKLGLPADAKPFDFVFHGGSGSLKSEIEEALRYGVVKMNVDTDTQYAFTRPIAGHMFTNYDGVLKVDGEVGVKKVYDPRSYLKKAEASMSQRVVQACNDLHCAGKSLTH
An asterisk follows results filed as active; ? = inconclusive; . = no result shown; + = active, no number.

SMILES | Mtb UGM inh | Mtb betalactam | GDH-TPI counter | Rv3671c protease | FBA Mtb inh
CCOC(=O)c1cc(OC)c2cccc(CN3CCCC(C)(C(=O)NCCOC)C3)c2c1 (stereo not drawn) | . | . | 7 | . | 0
CC(O)[C@H]1CNCCN1CCc1cccc(F)c1 (stereo partly drawn) | 1 | -3 | -14 | -2 | 2
CCN(C(=O)COC(=O)Cc1cccc2ccccc12)C1CCS(=O)(=O)C1 (stereo not drawn) | 2 | 2 | 1 | -7 | 0
Cc1c(F)cccc1NS(=O)(=O)c1ccc2c(c1)c(C)cc(=O)n2C | -2 | -9 | 2 | -10 | -2
COc1cc(/C=N/NC(=O)CCC(=O)Nc2ccc(Br)cc2)ccc1O | -2 | 2 | 9 | 0 | 1
N#Cc1ccc(C(=O)N2CCC3CC2c2cc(-c4ccc(F)cc4)ccc23)cc1 (stereo not drawn) | . | . | -1 | . | 1
CCN(CC)S(=O)(=O)c1ccc(Cl)nc1 | -1 | -10 | 8 | -2 | 63*
CC1(C)NC(=O)N(CC(O)COc2ccc(-c3ccccc3)cc2)C1=O (stereo not drawn) | -1 | -1 | 2 | -2 | -1
COc1cc(OC)cc(-c2c(C#Cc3ccsc3)c3cc(-c4ccccc4OC)ccc3n2C)c1 | 2 | -8 | 39* | -3 | 19
Cc1ccccc1-n1c2nc(=O)n(C)c(=O)c-2cc2ccccc21 | -1 | -11 | 21 | 6 | 131*
CCCn1nnc(NC(=S)NC(=O)c2ccc(-c3ccc(Br)cc3)o2)n1 | 0 | 97 | 35* | -5 | 4
Cc1ccc(O)c(-c2cc(-c3ccccc3F)[nH]n2)c1 | 0 | 76 | -12 | 0 | 0
Cc1cc(NC(=O)c2sc(Nc3cccc(C(F)(F)F)c3)nc2N)no1 | 1 | 38 | 33* | 10 | -1
CCCCn1nc2cc(C(=O)NCc3ccccc3)ccc2c1OCC | -1 | 50 | 1 | 8 | 68*
O=C(NCCc1cn2ccsc2n1)C1CCCCC1 | 0 | -2 | 6 | 4 | -2
CCOC(=O)N1CCC(NC(=S)Nc2ccc3nc(N4CCN(CC)CC4)cc(C)c3c2)CC1 | 2 | 0 | 35* | 0 | 13
CN(Cc1ccccc1F)Cc1cc(=O)oc2cc(O)c(Cl)cc12 | -1 | -9 | 7 | -1 | +
O=C(COC(=O)CCC(=O)c1ccc(F)cc1)Nc1ccc(Cl)cn1 | -2 | 1 | 2 | 6 | 3
O=C1N/C(=N/O)S/C1=C/c1cccnc1 | 1 | 87 | 11 | 4 | 3
CCc1cc(=O)oc2c3c(cc(OCC(=O)N[C@H](C(=O)O)[C@H](C)CC)c12)OC(C)(C)CC3 | -1 | -4 | 17 | -2 | +
COc1ccc(CC(=O)N/N=C/c2ccc(-c3cccc(C(=O)O)c3)o2)cc1OC | -1 | -2 | 75* | -6 | 5
Cc1cc(C)c2c(N=NN3CCCCC3)[nH]nc2n1 | -2 | -3 | 12 | -2 | 2
C=C(C)Cn1c2ccc(NC(=O)NCCc3cccs3)cc2c(=O)n1C | . | . | 9 | . | 182*
Cc1cc(=O)oc2cc(O)c(N=Nc3ccccc3)cc12 | -3 | 73 | 16 | 0 | 3
Cc1ccc(OCc2cc(C(=O)NC3CCCCC3)no2)cn1 | 2 | -4 | -3 | 3 | -2
SMILES | Mtb UGM inh | Mtb betalactam | GDH-TPI counter | Rv3671c protease | FBA Mtb inh
O=C(COc1ccccc1/C=C\c1nc(O)c([N+](=O)[O-])c(=O)[nH]1)Nc1ccccc1 | . | . | 21 | . | 0
CC(=NNC(=O)c1ccncc1)c1ccccc1O | . | . | 17 | . | 0
O=C(/C=C/C=C/c1ccc2c(c1)OCO2)N1CCCCC1 | 6 | 1 | 41* | 1 | 2
Cc1cccc(NC(=O)C2=C(O)c3ccccc3N(C)S2(=O)=O)c1 | 0 | 1 | 13 | -8 | 0
O=C(CN1CCN(C(=O)c2ccco2)CC1)Nc1ccc(F)cc1F | -2 | 2 | 0 | 5 | -8
Cc1nn(C)c2nc(-c3cccs3)cc(C(F)(F)F)c12 | 2 | -7 | 12 | 0 | 12
Nc1nc(SCC(=O)N2N=C3/C(=C\c4ccco4)CCCC3C2c2ccco2)n[nH]1 (stereo not drawn) | . | . | 33* | . | -1
C/C(=C\c1cccs1)C(=O)c1c(C)cc(C)[nH]c1=O | -1 | 0 | 53* | -19 | 2
Cc1cccn2c(=O)c(C(=O)NCCCN3CC(C)CC(C)C3)c(O)nc12 (stereo not drawn) | 1 | -12 | 11 | -2 | 1
COc1ccc(-n2c(/C=C(\C)O)nc(=O)c3c(C)cc(C)nc32)cc1 | 0 | 27 | 59* | -7 | 6
Cc1cc2nc3c(=O)n(CCc4ccccc4)c(=O)[nH]c3nc2cc1N | 17* | -6 | 21 | -9 | -2
O=C(CN(Cc1ccc(F)cc1)C(=O)CCC(=O)Nc1nccs1)NCC1CCCO1 (stereo not drawn) | 1 | -5 | 6 | 0 | -7
Cc1ccnc(N/C=C(/NC(=O)c2ccccc2)C(=O)N/N=C\c2ccc(F)cc2)n1 | 0 | -12 | 54* | 6 | 2
COc1cc(/C=N/n2nnnc2Nc2ccccc2)cc(OC)c1OC | 0 | 0 | 34* | -15 | -2
COc1cc(/C=N/NC2=NC(C)(C)Cc3ccccc32)cc(OC)c1OC | 3 | 4 | 6 | 2 | 5
COc1ccc2[nH]c3nc(SCC(=O)NNC(=O)c4ccc(OC)c(OC)c4)nnc3c2c1 | 0 | 4 | 41* | -10 | 0
COc1ccc(S(=O)(=O)NCCc2ccccn2)cc1 | -1 | 2 | -9 | 1 | -1
O=C(COC(=O)c1ccc(O)cc1)Nc1ccc(Cl)cc1C(=O)c1ccccc1 | 2 | 2 | 0 | -20 | -3
O=C1N=C(N2C=CC(=C3C=CNC=C3)C=C2)/C(=C/N=NC(=O)c2ccccc2O)S1 | 0 | 0 | 53* | 1 | -5
COc1ccc(Cn2c(O)c(/C=N/NC(=O)c3ccccc3)c(=O)[nH]c2=O)cc1 | 1 | 65 | 35* | 5 | 4
Nc1nc(SCC(=O)N2N=C3/C(=C/c4ccco4)CCCC3C2c2ccco2)n[nH]1 (stereo not drawn) | -1 | 1 | 35* | 0 | 4
CNS(=O)(=O)c1cc(OC)c(OC)cc1CC(=O)OC | -1 | 0 | 0 | 9 | -2
O=C(O)c1cc(-c2ccc(-c3ccc(F)cc3)o2)nc2ccccc12 | 6 | 9 | 17 | -3 | 10
COc1ccc(C2CC(c3ccccc3)=NN2c2ccc(S(N)(=O)=O)cc2)cc1OC (stereo not drawn) | -2 | -3 | 18 | 6 | +
CCCNC(=O)C12CCC(C)(c3nc4cc(C)c(C)cc4nc31)C2(C)C (stereo not drawn) | -1 | -1 | 55* | -4 | 2
SMILES | Mtb UGM inh | Mtb betalactam | GDH-TPI counter | Rv3671c protease | FBA Mtb inh
COc1ccc(CNC(=O)CN2CCC(NC(=O)c3ccc(OC)cc3)CC2)cc1 | . | . | -1 | . | 9
O=c1c2ccccc2[nH]c2ccccc12 | 2 | 8 | 4 | 0 | 139*
CCOc1c2ccc(C(=O)NCc3ccco3)cc2nn1CC | 1 | -6 | 7 | -1 | 39*
COc1ccc(C(=O)Nc2ccc(N3CCOCC3)cc2)cc1S(=O)(=O)N1CCOCC1 | . | . | -1 | . | 5
Cc1ccc2c(c1)c1nc3ccccc3nc1n2CCN1CCOCC1 | -2 | 56 | 34* | 6 | -3
COc1ccc(NC(=O)COc2ccc(N(C)S(=O)(=O)c3ccc(Cl)cc3)cc2)cc1OC | 4 | -8 | -4 | -1 | 0
